# Assay outcomes from PubChem BioAssay.
# Shown are actives, neighbours in structure and some others; about 2.7% of the full set was active somewhere.
# CFTR F508del cor: CFTR F508del correction in bronchial cells; actives 0.36% (n = 350,000); activity (quench increase), % at 7.58 µM; CFBE cells, YFP halide quenching; stimulated with forskolin plus potentiator P3; % fluorescence drop versus neutral controls;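 active means mean added fluorescence quench of at least 8% versus neutral control, with both replicates also reaching 8%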;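 further: cells transiently co-express mutant CFTR-F508del with the halide-sensitive YFP; corrector assay measuring rescue of mutant channel to the surface after 24 h compound exposure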
# MPTP inh: inhibitors of mitochondrial permeability transition pore; isolated mouse mitochondria, Ca2+ swelling absorbance, 30 min; inhibition, % at 10 µM; actives 1.4% (n = 360,000); AID 602449;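 active means inhibition of 50% or more, scaled per plate between neutral and stimulator controls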;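 further: 0% = DMSO wells given calcium and 100% = 1 mM EGTA wells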
# SKN-1 inh: blocks SKN-1 activity in C. elegans; C. elegans VP596 Pgst-4::GFP/RFP ratio, acrylamide-induced, 24 h; AID 624304; inhibition, % at 21.8 µM; actives 0.49% (n = 360,000);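 active means interference check ratio from 0.5 to 1.5 plus GFP to RFP signal ratio inhibition reaching or exceeding a fixed threshold, cut at about 30% in these data, passing the limit was not always enough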
# ATG4B inhibitor: inhibitors of human ATG4B cysteine protease. Q9Y4P1. ATG4B cleavage of LC3-PLA2, NBD-HPC fluorescence, 1 h. inhibition, % at 8.33 µM. actives 0.51% (n = 340,000). AID 504462; in the data active means inhibition above about 40%
# Target sequence (Q9Y4P1 whole entry, looked up): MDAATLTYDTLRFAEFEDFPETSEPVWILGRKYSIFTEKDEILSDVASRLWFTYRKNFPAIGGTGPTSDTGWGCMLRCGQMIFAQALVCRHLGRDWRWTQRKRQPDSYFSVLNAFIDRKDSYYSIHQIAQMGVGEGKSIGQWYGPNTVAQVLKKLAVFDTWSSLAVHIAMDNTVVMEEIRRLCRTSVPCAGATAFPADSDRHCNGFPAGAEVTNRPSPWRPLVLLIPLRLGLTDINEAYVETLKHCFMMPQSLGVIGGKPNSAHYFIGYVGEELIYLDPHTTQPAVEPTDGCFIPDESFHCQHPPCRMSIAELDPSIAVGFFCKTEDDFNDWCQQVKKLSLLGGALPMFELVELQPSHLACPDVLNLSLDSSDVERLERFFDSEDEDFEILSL
# CendR NRP1 mod: NRP-1/CendR interaction modulation; FAM-RPARPAR peptide binding to NRP-1, fluorescence polarization; inhibition, % at 25 µM; actives 0.85% (n = 360,000); AID 602438;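 active means inhibition or corrected inhibition above about 18%, plus a signal ratio from 0.5 to 1.5, limit read from the data, passing the limit was not always enough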
# Rh123 counter: mitochondrial membrane potential, counter-screen | shares compounds with MPTP inh | isolated mitochondria, Rhodamine 123 fluorescence | inhibition, % at 10 µM | actives 78% (n = 5,000) | AID 624504; in the data active means inhibition above about 22%;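 further: 0% = DMSO vehicle and 100% = positive control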
# MPTP swell DR: MPTP inhibition, dose response swelling confirmation | IC50, µM | actives 58% (n = 780) | isolated mitochondria swelling, absorbance | shares compounds with MPTP inh | AID 651561; in the data active means IC50 below about 20 µM
# MPTP cs DR: MPTP inhibitor counter-screen activity, dose response; shares compounds with MPTP inh; AID 651564; actives 49% (n = 780); IC50, µM; isolated mitochondria counterscreen, fluorescence read-out; in the data active means IC50 below about 80 µM
# An asterisk follows results filed as active; i = inactive; x = not tested or not shown.
SMILES,CFTR F508del cor,MPTP inh,SKN-1 inh,ATG4B inhibitor,CendR NRP1 mod,Rh123 counter,others
c1ccc2c(c1)CCN(c1ncnc3c1[nH]c1ccccc13)C2,x,99*,7,27,0,101*,
Cc1ccc2cc(/C=N/NC(=O)c3ccccc3O)c(Cl)nc2c1,x,61*,13,0,-7,82*,
COc1ccc(S(=O)(=O)Nc2ccc3c(c2)C(=O)N([C@@H](C)CO)C[C@H](C)[C@H](CN(C)Cc2ccncc2)O3)cc1,0,x,x,x,x,x,
COc1ccc(OCCCC(=O)Nc2cccc(SC)c2)cc1,x,1,8,8,-5,x,
O=C(CSc1nnnn1-c1ccccc1)Nc1ncc(Cc2ccccc2Cl)s1,-4,3,3,-2,-2,x,
COC(=O)C1=C(C)N(Cc2ccccc2)C(=NCc2cccc(C(F)(F)F)c2)N[C@H]1c1cccc(C(F)(F)F)c1,x,88*,3,11,-3,-1,
Cc1ccc(CNC(=O)/C=C/c2ccc(S(=O)(=O)NCc3ccco3)cc2)cc1,1,43,-4,-12,-10,x,
CCc1c(C(=O)Nc2ccc(OC)c(Cl)c2)[nH]c(C)c1C(C)=O,x,88*,-15,-4,-5,95*,
COc1cccc(NC(=O)N2CC(=O)N3[C@H](CO)[C@H](c4ccc(C#CC5CCCC5)cc4)[C@H]3C2)c1,-2,x,x,x,x,x,
CO[C@@H]1CN(C)C(=O)c2ccc(NC(=O)Cc3ccccc3)cc2OC[C@@H](C)N(CCc2ccccc2)C[C@H]1C,-1,x,x,x,x,x,
CCCNC(=O)Nc1ccc2c(c1)C(=O)N(C)C[C@H](OC)[C@@H](C)CN(CCC(F)(F)F)[C@H](C)CO2,4,x,x,x,x,x,
C[C@@H]1CN([C@@H](C)CO)S(=O)(=O)c2ccc(C#CC3CC3)cc2O[C@H]1CN(C)Cc1ccccc1,-1,x,x,x,x,x,
Cc1ccc(S(=O)(=O)NCCC2=CCCCC2)cc1C(N)=O,-2,-2,-1,-9,10,x,
O=C(Nc1ccc(F)cc1)NC1CCCCCCC1,-1,8,-24,2,4,x,
CCN(CC)S(=O)(=O)c1ccc2oc(SCC3CN=C(c4ccc(OC)cc4)S3)nc2c1 (stereo not given),x,56*,-2,-21,0,10,MPTP swell DR=17*;MPTP cs DR=12*
O=C(C[C@@H]1C=C[C@H](NS(=O)(=O)c2cccc(F)c2)[C@H](CO)O1)NCc1ccc2c(c1)OCO2,3,x,x,x,x,x,
CC(=O)c1ccc(NC(=O)Nc2ccc(Cl)cc2)cc1,0,85*,-6,-12,5,86*,
CCOC(=O)c1ccc(NC(=O)Nc2ccc3c(c2)OCCO3)cc1,x,74*,10,-11,1,78*,
CN(C)C(=O)C[C@H]1CC[C@@H]2[C@H](COC[C@@H](O)CN2CC2CCCC2)O1,-2,x,x,x,x,x,
O=C(Nc1ccc(C(=O)N2CCCC2)cc1)c1ccccc1Br,1,0,-17,3,0,x,
CC(=O)C[C@H]1c2cc(C(F)(F)F)ccc2S(=O)(=O)N1c1ccc(N(C)C)cc1,2,0,15,-14,14,x,
C[C@H]1CN([C@@H](C)CO)C(=O)Cc2cc(NC(=O)CCN3CCOCC3)ccc2O[C@H]1CN(C)Cc1ccc(C(F)(F)F)cc1,7,x,x,x,x,x,
Cc1ccc(S(=O)(=O)NC(=O)c2cc(C)n(-c3ccc(N(C)C)cc3)c2C)cc1,x,85*,9,3,2,91*,
CC1(C(=O)Nc2ccc3c(c2)OCO3)CCN1C(=O)Cc1ccc(-c2ccccc2)cc1 (stereo not given),2,74*,20,x,-3,96*,
Cc1nn(-c2ccccc2)nc1C(=O)Nc1nnc(C(F)(F)F)s1,-4,73*,5,7,5,79*,
SMILES,CFTR F508del cor,MPTP inh,SKN-1 inh,ATG4B inhibitor,CendR NRP1 mod,Rh123 counter,others
CN1C(=O)c2ccc(N3CCCC3)cc2C1=O,x,-2,14,-5,-3,x,
Cn1cnnc1SCC(=O)Nc1cccc(S(=O)(=O)N2CCCCCC2)c1,x,0,-5,3,1,x,
CCC1=NN(C(=O)c2ccc(Br)cc2)C(O)(c2ccccc2)C1 (stereo not given),x,61*,7,2,-9,75*,
Cc1ccccc1/C=C1\SC(=S)N(/N=C/c2cc([N+](=O)[O-])ccc2O)C1=O,-1,80*,-11,22,-6,45*,
CN1C(=S)SC(N(O)C(=O)Nc2ccc(Cl)c(Cl)c2)C1(C)C (stereo not given),x,98*,-13,3,-5,86*,
O=C(Nc1cc(Cl)cc(Cl)c1)c1coc(=O)c(Br)c1,-4,81*,8,0,-15,87*,
O=C(COc1ccc(Br)cc1)Nc1ccc(Cc2ccncc2)cc1,2,-1,-7,-1,7,x,
CCOC(=O)c1sc(NC(=O)CSc2nc3c(cc2C#N)CCCCC3)c(C#N)c1C,x,91*,7,-1,-2,4,MPTP swell DR=>100;MPTP cs DR=9.8*
CC(/C=C1\SC(=S)N(C(C(=O)O)C(C)C)C1=O)=C\c1ccccc1 (stereo not given),0,0,-7,35,-36,x,
COc1cc(CNCc2ccc(SC)cc2)cc(OC)c1,1,56*,0,-7,5,16,MPTP swell DR=11*;MPTP cs DR=18*
COc1ccc(CCNC(=O)C2CCCN(Cc3nc(-c4ccccc4C)oc3C)C2)cc1OC (stereo not given),x,59*,5,-4,-8,8,MPTP swell DR=18*;MPTP cs DR=35*
C[C@H](CO)N1C[C@H](C)[C@H](CN(C)C(=O)Nc2ccc3c(c2)OCO3)Oc2c(NS(=O)(=O)c3ccc(F)cc3)cccc2C1=O,1,x,x,x,x,x,
CCCCc1c(-c2ccccc2OC)ncn1Cc1ccc(-c2ccccc2)cc1,4,78*,-3,x,10,116*,
CC(=O)N1c2ccccc2C(C)(c2ccccc2)CC1(C)C (stereo not given),x,0,5,-8,-2,x,
O=C(Nc1ccncc1)c1ccc(Br)cc1,3,0,-8,0,-3,x,
O=C(C[C@@H]1CC[C@H](NC(=O)Nc2cc(F)ccc2F)[C@H](CO)O1)NCc1ccccn1,-1,x,x,x,x,x,
COc1ccc(-c2csc(NC(=O)CSc3nc(SC)ns3)n2)cc1,x,65*,5,-13,6,74*,
CCOC(=O)c1ccc(NC(=O)CCc2nc(-c3ccc(C)cc3)no2)cc1,x,85*,21,14,5,85*,
Cc1cc(-c2ccccc2)nc(N(C)NC(=O)c2cccc(C(F)(F)F)c2)c1S(C)(=O)=O,x,2,-12,-9,-1,x,
CSc1cccc(NC(=O)/C=C/c2ccco2)c1,-3,0,10,0,-25,x,
